# Experimental data from the supplement of paper PMC6607015.
# Counter-ions that a name gives are not always drawn.
# Columns and labels:
# Conditions in all cases: compound concentration in added solution (µM; 5 µl added to 20 µl cells): 10; 18 h
# A431 [1] = experiment: LBPA endosome anti-LBPA integrated intensity (sum per cell), Z-score; higher = more LBPA staining
# Outline: (§1)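 The data are Z-scores, normalised in AcuityXpress, of integrated LBPA or filipin intensity in each cell, either whole-cell or restricted to LBPA endosomes. HeLa MZ or A431 cells, 3,500 per well in 20 µl, were seeded onto 5 µl of 10 µM compound solution in duplicate 384-well plates and incubated 18 h. Fixed cells were stained and imaged, with intensities extracted by MetaXpress segmentation.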
# HeLa MZ [2] = experiment: as above
# Outline: as §1
# A431 [3] = experiment: whole-cell filipin (free cholesterol) integrated intensity, Z-score; higher = more cholesterol staining
# Outline: as §1
# HeLa MZ [4] = experiment: as above
# Outline: as §1
# A431 [5] = experiment: filipin (cholesterol) integrated intensity within LBPA endosomes, Z-score; higher = more cholesterol in LBPA endosomes
# Outline: as §1
# HeLa MZ [6] = experiment: as above
# Outline: as §1
SMILES,LBPA endosome anti-LBPA integrated intensity (z-score) (A431 [1]),LBPA endosome anti-LBPA integrated intensity (z-score) (HeLa MZ [2]),whole-cell filipin (z-score) (A431 [3]),whole-cell filipin (z-score) (HeLa MZ [4]),filipin (z-score) (A431 [5]),filipin (z-score) (HeLa MZ [6])
C[C@]12C=CC(=O)C=C1CC[C@@H]1[C@@H]2[C@@H](O)C[C@@]2(C)[C@H]1CC[C@]2(O)C(=O)CO [Prednisolone],-0.285,-0.493,-0.674,-0.403,-0.432,-0.544
N=C(N=C(N)N)N1CCOCC1 [Moroxidine hydrochloride],-0.598,-1.32,-1.06,-0.892,-0.527,-0.669
C[C@H](O)C(=O)Nc1c(I)c(C(=O)NC(CO)CO)c(I)c(C(=O)NC(CO)CO)c1I [Iopamidol],-0.637,-1.5,-0.34,-0.1,-0.494,-0.379
CN(C)CCC(c1ccc(Br)cc1)c1ccccn1 (configuration not stated) [Brompheniramine maleate],-0.686,-0.0361,-0.609,-0.596,-0.344,0.233
CN1CCN(C2=Nc3cc(Cl)ccc3Nc3ccccc32)CC1 [Clozapine],1.19,2.46,0.629,-0.114,0.781,1.4
Clc1ccc(C(c2ccccc2Cl)C(Cl)Cl)cc1 (configuration not stated) [Mitotane],-0.586,-1.29,-0.251,-0.167,-0.511,-0.815
CC1(C)NC(=O)N(c2ccc([N+](=O)[O-])c(C(F)(F)F)c2)C1=O [Nilutamide],-0.466,-0.349,-0.373,-0.711,-0.474,-0.472
C#C[C@]1(O)CC[C@H]2[C@@H]3[C@H](C)CC4=C(CCC(=O)C4)[C@H]3CC[C@@]21C [Tibolone],-0.522,-0.57,-0.775,-0.295,-0.476,-0.561
Cc1cc(C(C)(C)C)c(O)c(C)c1CC1=NCCN1 [Oxymetazoline hydrochloride],-0.605,0.256,-0.84,-0.57,-0.491,-0.228
N=C(N)c1ccc(OCCCCCOc2ccc(C(=N)N)cc2)cc1 [Pentamidine isethionate],-0.319,-1.47,-0.429,-0.57,-0.313,-0.712
C[C@@H]1[C@H](O)[C@@H](C)/C=C/C=C/C=C/C=C/C=C/C=C/C=C/[C@H](O[C@@H]2O[C@H](C)[C@@H](O)[C@H](N)[C@@H]2O)C[C@@H]2O[C@](O)(C[C@@H](O)C[C@@H](O)[C@H](O)CC[C@@H](O)C[C@@H](O)CC(=O)O[C@H]1C)C[C@H](O)[C@H]2C(=O)O [Amphotericin B],0.731,-0.696,-0.156,0.222,0.0841,-0.26
CN(C)[C@@H]1C(O)=C(C(N)=O)C(=O)[C@@]2(O)C(O)=C3C(=O)c4c(O)cccc4[C@@](C)(O)[C@H]3[C@H](O)[C@@H]12 [Oxytetracycline dihydrate],-0.525,-0.93,-0.872,-0.703,-0.537,-0.753
OC(CCN1CCCCC1)(c1ccccc1)c1ccccc1 [Pridinol methanesulfonate salt],-0.0313,0.215,-0.378,-0.508,-0.23,-0.0603
CCn1cc(C(=O)O)c(=O)c2cnc(N3CCNCC3)nc21 [Pipemidic acid],-0.522,0.188,-0.242,0.338,-0.361,-0.281
O=C1c2ccccc2C(=O)C1c1ccccc1 [Phenindione],-0.457,0.398,-0.346,-0.343,-0.498,-0.468
O=S(=O)(O)c1cc(O)ccc1O [Ethamsylate],-0.297,0.237,0.0355,-0.226,-0.436,-0.57
Clc1ccc(C(Cn2ccnc2)OCc2csc3c(Cl)cccc23)c(Cl)c1 (configuration not stated) [Sertaconazole nitrate],-0.364,1.08,0.486,1.1,-0.139,0.708
NCCCCCC(=O)O [Aminocaproic acid],-0.515,-0.605,-0.556,-0.716,-0.511,-0.479
Nc1ccn([C@@H]2CS[C@H](CO)O2)c(=O)n1 [Lamivudine],-0.481,-0.745,-0.233,-0.14,-0.498,-0.564
CC[N+](C)(CC)CCOC(=O)C1c2ccccc2Oc2ccccc21 [Methantheline bromide],-0.356,-0.164,-0.155,-0.214,-0.359,-0.379
CN[C@@H]1[C@H](O[C@H]2[C@H](O[C@H]3[C@H](O)[C@@H](O)[C@H](N=C(N)N)[C@@H](O)[C@@H]3N=C(N)N)O[C@@H](C)[C@]2(O)C=O)O[C@@H](CO)[C@H](O)[C@H]1O [Streptomycin sulfate],-0.673,-1.38,-0.979,-0.78,-0.577,-0.576
Clc1cnccn1 [2-Chloropyrazine],-0.346,-0.401,0.139,-0.365,-0.401,-0.492
